Structures are written as SMILES. Results filed as inconclusive are left out. Activity calls are given as the source filed them. How the source made its calls, unless noted: active means hit-call score of the fitted dose curve at least 0.9, where 1 is the maximum; inconclusive means response in the unintended direction; inactive means score below 0.9.

By AC50 is commonly meant the concentration giving half of the maximal activity seen.

Estrogen receptor (Homo sapiens), sequence (P03372 whole entry, looked up): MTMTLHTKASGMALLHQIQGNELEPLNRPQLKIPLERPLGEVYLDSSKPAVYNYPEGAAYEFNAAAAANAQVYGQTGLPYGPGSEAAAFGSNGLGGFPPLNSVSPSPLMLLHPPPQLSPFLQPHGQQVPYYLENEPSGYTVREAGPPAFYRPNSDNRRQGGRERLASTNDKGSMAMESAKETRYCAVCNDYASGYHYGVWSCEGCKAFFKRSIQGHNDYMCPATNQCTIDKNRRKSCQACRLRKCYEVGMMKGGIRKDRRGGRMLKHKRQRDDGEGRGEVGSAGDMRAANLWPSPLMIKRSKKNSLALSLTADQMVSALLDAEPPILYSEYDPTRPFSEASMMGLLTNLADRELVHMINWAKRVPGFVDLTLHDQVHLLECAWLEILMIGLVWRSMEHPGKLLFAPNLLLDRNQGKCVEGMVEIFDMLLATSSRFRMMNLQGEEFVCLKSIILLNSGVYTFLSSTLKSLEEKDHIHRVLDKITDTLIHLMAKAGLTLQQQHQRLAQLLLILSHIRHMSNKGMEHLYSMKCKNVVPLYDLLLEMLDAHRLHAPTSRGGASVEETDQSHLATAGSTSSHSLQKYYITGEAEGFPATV

One experiment has as its target Estrogen receptor (Homo sapiens) (UniProt P03372). The experiment in a line: OT_ERa_GFPERaERE_0480: Odyssey Thera (OT) 8-hour HeLa Transcription Induction Assay for Estrogen Receptor (AID 2283381; active means hit-call score of the fitted dose curve at least 0.9, where 1 is the maximum; inactive means score below 0.9). In short, it runs like this:
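Human cervical HeLa cells were treated for 8 hours, after which ERE-driven GFP induction was measured by fluorescence microscopy; increases over DMSO baseline defined activity.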
For `CN(C)C(=O)Nc1ccc(Cl)c(Cl)c1`, the molecule was called inactive.

As to `CC(=O)S[C@@H]1CC2=CC(=O)CC[C@]2(C)[C@H]2CC[C@@]3(C)[C@@H](CC[C@@]34CCC(=O)O4)[C@H]12`, the molecule was called inactive.

In the case of `CSC(=O)c1cccc2nnsc12`, the outcome was inactive.

For the molecule `CC(=O)[C@H]1CC[C@H]2[C@@H]3CCC4=CC(=O)CC[C@]4(C)[C@H]3CC[C@]12C`, the outcome was inactive.

Turning to `N[C@@H](Cc1cc(I)c(Oc2ccc(O)c(I)c2)c(I)c1)C(=O)O`, the result was inactive.

`COc1c(Cl)ccc(Cl)c1C(=O)O`: the call was inactive.

In the case of `CCSC(=O)N(CC(C)C)CC(C)C`, the call was inactive.

On to `CCCN(CCC)C(=O)SCC`, for which the molecule was called inactive.

With `COC(=O)c1ccccc1C(=O)O`, the molecule was called inactive.

As for `CCCCC(CC)CN1C(=O)C2C3C=CC(C3)C2C1=O` (stereo unspecified), the molecule was called inactive.

A further experiment shares this target. The experiment in a line: OT_ERa_GFPERaERE_0120: Odyssey Thera (OT) 2-hour HeLa Transcription Induction Assay for Estrogen Receptor (AID 2283382). In short, it runs like this: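 Cells (human cervical HeLa) receive compound, incubate 2 hours, then are imaged for fluorescent reporter induction. Images are quantified by high content analysis, and activity is fitted as gain of signal against DMSO.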
Consider `CN(C)C(=O)Nc1ccc(Cl)c(Cl)c1`, for which the outcome was inactive.

In the case of `CC(=O)S[C@@H]1CC2=CC(=O)CC[C@]2(C)[C@H]2CC[C@@]3(C)[C@@H](CC[C@@]34CCC(=O)O4)[C@H]12`, the call was inactive.

In the case of `CSC(=O)c1cccc2nnsc12`, the molecule was classed as inactive.

Turning to `CC(=O)[C@H]1CC[C@H]2[C@@H]3CCC4=CC(=O)CC[C@]4(C)[C@H]3CC[C@]12C`, the molecule was classed as inactive.

In the case of `N[C@@H](Cc1cc(I)c(Oc2ccc(O)c(I)c2)c(I)c1)C(=O)O`, the molecule was called inactive.

Turning to `COc1c(Cl)ccc(Cl)c1C(=O)O`, the molecule was classed as inactive.

In the case of `CCSC(=O)N(CC(C)C)CC(C)C`, the outcome was inactive.

On to `CCCN(CCC)C(=O)SCC`, for which the molecule was called inactive.

In the case of `COC(=O)c1ccccc1C(=O)O`, the molecule was classed as inactive.

Turning to `CCCCC(CC)CN1C(=O)C2C3C=CC(C3)C2C1=O` (stereo unspecified), the call was inactive.

A further experiment deals with Bile acid receptor (Homo sapiens) (UniProt Q96RI1). Nature of the experiment: OT_FXR_FXRSRC1_0480: Odyssey Thera (OT) 8-hour HEK293T Protein-Complementation Assay for Farnesoid X receptor/SRC-1 Co-activator (AID 2283383). In short, it runs like this: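 PCA, HEK293T, 8 h compound exposure; FXR–SRC-1 binding reconstitutes split reporter; fluorescence intensity; positive-direction fit vs DMSO.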
Bile acid receptor (Homo sapiens), sequence (Q96RI1 whole entry, looked up): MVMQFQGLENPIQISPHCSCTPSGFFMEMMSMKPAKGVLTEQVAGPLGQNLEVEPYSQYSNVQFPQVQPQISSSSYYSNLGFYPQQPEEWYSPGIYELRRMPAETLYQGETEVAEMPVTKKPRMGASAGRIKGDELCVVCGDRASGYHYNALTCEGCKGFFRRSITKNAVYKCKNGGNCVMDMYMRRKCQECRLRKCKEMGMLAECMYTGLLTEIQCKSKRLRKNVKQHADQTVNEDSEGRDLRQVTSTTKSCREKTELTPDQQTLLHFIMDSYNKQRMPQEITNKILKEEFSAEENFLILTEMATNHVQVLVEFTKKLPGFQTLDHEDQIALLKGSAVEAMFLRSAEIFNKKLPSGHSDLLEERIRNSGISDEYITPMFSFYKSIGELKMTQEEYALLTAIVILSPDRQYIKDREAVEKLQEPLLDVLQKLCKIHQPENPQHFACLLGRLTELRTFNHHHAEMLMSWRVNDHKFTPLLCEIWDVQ
With `CC(C)(C)[C@@H](O)[C@@H](Cc1ccc(Cl)cc1)n1cncn1`, the result was inactive.

`CCC(C)OC(=O)N1CCCCC1CCO` (stereo unspecified): the call was inactive.

For the molecule `CCCCOCCOCCOCc1cc2c(cc1CCC)OCO2`, the AC50 was 33.1 µM (active).

Turning to `C[C@]12CC[C@@H]3c4ccc(O)cc4C[C@@H](CCCCCCCCCS(=O)CCCC(F)(F)C(F)(F)F)[C@H]3[C@@H]1CC[C@@H]2O` (stereo partly specified), the molecule was called inactive.

Consider `CCOC(=O)C(C)Oc1ccc(Oc2nc3ccc(Cl)cc3o2)cc1` (stereo unspecified), for which the AC50 is 35.9 µM (active).

For the molecule `COC(=O)CSc1cc(N=c2sc(=O)n3n2CCCC3)c(F)cc1Cl`, the molecule was classed as inactive.

A further experiment has the same target. Nature of the experiment: OT_FXR_FXRSRC1_1440: Odyssey Thera (OT) 24-hour HEK293T Protein-Complementation Assay for Farnesoid X receptor/SRC-1 Co-activator (AID 2283384). In short, it runs like this:
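Measures ligand-driven FXR–SRC-1 co-activator recruitment in HEK293T via fragment complementation, fluorescence intensity at 24 h. DMSO served as negative control and baseline for gain-of-signal fitting.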
As to `CC(C)(C)[C@@H](O)[C@@H](Cc1ccc(Cl)cc1)n1cncn1`, the molecule was called inactive.

Regarding `CCC(C)OC(=O)N1CCCCC1CCO` (stereo unspecified), the call was inactive.

On to `CCCCOCCOCCOCc1cc2c(cc1CCC)OCO2`, for which the molecule was called inactive.

Regarding `C[C@]12CC[C@@H]3c4ccc(O)cc4C[C@@H](CCCCCCCCCS(=O)CCCC(F)(F)C(F)(F)F)[C@H]3[C@@H]1CC[C@@H]2O` (stereo partly specified), the result was inactive.

With `CCOC(=O)C(C)Oc1ccc(Oc2nc3ccc(Cl)cc3o2)cc1` (stereo unspecified), the molecule was classed as inactive.

(Values after PubChem BioAssay (EPA / NIEHS).)
